Data as given in PubChem BioAssay AID1159580 (chemical genetic matrix, 2015).
Values joined by “and” are separate entries in the source; they are usually repeats but may differ in a detail not shown here. Identical values can stand only once. Among all 5,500 compounds or so, about 2,000 (36%) were called active. About 18% were inconclusive and are not listed. Cut-off read from the data, not from the text of the source: active = normalized growth mostly below about 0.91 (no sharp cut-off); inconclusive = no clear call, values can overlap the other calls; inactive = mostly above about 0.92. Some of the results follow.

Test: chemical genetic growth profiling, strain panel (AID 1159580);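 note: tested at 20 µM; growth read once vehicle control cultures reached saturation at 30 °C; 1 = growth at the plate median or of vehicle wells; lower values mean less growth of the strain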
Settings: S. cerevisiae deletion strains, growth OD
[1] = locus YAL040C, strain CLN3, stronger effect = lower value
[2] = locus YER002W, strain NOP16, stronger effect = lower value
[3] = locus YGR078C, strain PAC10, stronger effect = lower value
[4] = locus YGR229C, strain SMI1, stronger effect = lower value
[5] = locus YMR263W, strain SAP30, stronger effect = lower value
[6] = locus YNL175C, strain NOP13, stronger effect = lower value
[7] = locus YNL197C, strain WHI3, stronger effect = lower value
[8] = locus YNL224C, strain SQS1, stronger effect = lower value
[9] = locus YOR083W, strain WHI5 (second series), stronger effect = lower value
[10] = locus YPL241C, strain CIN2, stronger effect = lower value
[11] = locus YAL013W, strain DEP1, stronger effect = lower value
[12] = locus YBR229C, strain ROT2, stronger effect = lower value
[13] = locus YDL101C, strain DUN1, stronger effect = lower value
[14] = locus YDR150W, strain NUM1, stronger effect = lower value
[15] = locus YEL061C, strain CIN8, stronger effect = lower value
[16] = locus YHR030C, strain SLT2, stronger effect = lower value
[17] = locus YJR043C, strain POL32, stronger effect = lower value
[18] = locus YJR075W, strain HOC1, stronger effect = lower value
[19] = locus YLR039C, strain RIC1, stronger effect = lower value
[20] = locus YLR262C, strain YPT6, stronger effect = lower value
[21] = locus YNL128W, strain TEP1, stronger effect = lower value
[22] = locus YNL153C, strain GIM3, stronger effect = lower value
[23] = locus YNL322C, strain KRE1, stronger effect = lower value
[24] = locus YPL055C, strain LGE1, stronger effect = lower value
[25] = locus YMR307W, strain GAS1, stronger effect = lower value

Measured: normalized growth

NC(N)=NOCCC(N)C(=O)O (stereo not given)
inactive: [1] 0.988 | [2] 0.98 | [3] 0.996 | [4] 1.01 | [5] 0.98 | [6] 0.984 | [7] 0.984 | [8] 0.999 | [9] 0.975 | [10] 0.996

CCOC(=O)c1c(C)n(-c2ccccc2)c2ccc(O)cc12
inactive: [11] 0.998 | [12] 1 | [13] 0.995 | [14] 1 | [15] 0.965 | [3] 0.995 | [16] 0.923 | locus YHR087W, strain rtc3, stronger effect = lower value 0.993 | [17] 1.03 | [18] 0.989 | [19] 1.02 | locus YLR058C, strain SHM2 (second series), stronger effect = lower value 0.985 | locus YLR085C, strain ARP6, stronger effect = lower value 0.931 | [20] 0.984 | locus YML094W, strain GIM5, stronger effect = lower value 0.94 | locus YMR219W, strain ESC1, stronger effect = lower value 0.999 | [5] 0.956 | [21] 0.99 | [22] 0.976 | [23] 0.998 | locus YNR030W, strain Alg12, stronger effect = lower value 0.963 | [24] 0.982 | [10] 0.979 | locus YPR135W, strain CTF4, stronger effect = lower value 0.911

CCOC(=O)C1=CC2(CC)CCCN3CCc4c(n1c1ccccc41)C32 (stereo not given)
inactive: [1] 1 | locus YCL061C, strain MRC1 (second series), stronger effect = lower value 1 | [14] 1 | locus YDR363W, strain ESC2, stronger effect = lower value 1 | [2] 1.02 | [3] 0.999 | [4] 1.01 | [18] 0.984 | [25] 1.01 | [22] 0.989 | [6] 1.03 | [7] 1.03 | [8] 1.01 | [23] 0.983 | [9] 1.01 | [24] 1.02 | [10] 0.997

CC[C@]12CCCN3CCc4c(n(c5ccccc45)[C@](O)(C(=O)OC)C1)[C@@H]32
inactive: [11] 0.984 | locus YAL021C, strain ccr4, stronger effect = lower value 0.986 | locus YAL026C, strain drs2, stronger effect = lower value 0.983 | locus YAL030W, strain snc1, stronger effect = lower value 0.984 | locus YBL061C, strain skt5, stronger effect = lower value 0.979 | locus YBR009C, strain hhf1, stronger effect = lower value 0.999 | locus YBR021W, strain FUR4, stronger effect = lower value 0.998 | locus YBR023C, strain chs3, stronger effect = lower value 0.991 | locus YBR171W, strain sec66, stronger effect = lower value 0.983 | [12] 0.951 | locus YBR231C, strain swc5, stronger effect = lower value 0.994 | locus YBR279W, strain paf1, stronger effect = lower value 0.98 | locus YCL011C, strain gbp2, stronger effect = lower value 0.985 | locus YCL016C, strain dcc1, stronger effect = lower value 0.966 | locus YCL029C, strain bik1, stronger effect = lower value 0.978 | locus YCL061C, strain MRC1, stronger effect = lower value 0.986 | locus YCL069W, strain vba3, stronger effect = lower value 0.987 | locus YCR088W, strain abp1, stronger effect = lower value 0.981 | locus YDL005C, strain med2, stronger effect = lower value 0.96 | locus YDL035C, strain GPR1, stronger effect = lower value 0.966 | locus YDL040C, strain nat1, stronger effect = lower value 0.989 | locus YDL074C, strain BRE1, stronger effect = lower value 0.991 | [13] 0.977 | locus YDL185W, strain tfp1, stronger effect = lower value 0.964 | locus YDL192W, strain arf1, stronger effect = lower value 0.979 | locus YDR001C, strain nth1, stronger effect = lower value 0.98 | locus YDR069C, strain doa4, stronger effect = lower value 0.991 | locus YDR101C, strain arx1, stronger effect = lower value 0.964 | locus YDR137W, strain rgp1, stronger effect = lower value 0.954 | locus YDR159W, strain sac3, stronger effect = lower value 1.01 | locus YDR162C, strain NBP2, stronger effect = lower value 0.97 | locus YDR195W, strain ref2 0.952 | locus YDR297W, strain sur2, stronger effect = lower value 0.99 | locus YDR318W, strain mcm21, stronger effect = lower value 1 | locus YDR334W, strain swr1, stronger effect = lower value 0.975 | locus YDR335W, strain msn5, stronger effect = lower value 0.979 | locus YDR388W, stronger effect = lower value 0.978 | locus YDR392W, strain spt3, stronger effect = lower value 0.946 | locus YDR502C, strain sam2, stronger effect = lower value 0.978 | locus YEL003W, strain gim4, stronger effect = lower value 0.984 | locus YEL037C, strain rad23, stronger effect = lower value 0.979 | locus YEL061C, strain CIN8 (second series), stronger effect = lower value 0.986 | [15] 0.982 | locus YER015W, strain faa2, stronger effect = lower value 0.985 | locus YER016W, strain bim1, stronger effect = lower value 0.969 | locus YER110C, stronger effect = lower value 0.979 | locus YER111C, strain swi4, stronger effect = lower value 0.978 | locus YER155C, strain BEM2 (second series), stronger effect = lower value 0.958 | locus YER155C, strain BEM2, stronger effect = lower value 0.995 | locus YER167W, strain BCK2, stronger effect = lower value 0.996 | locus YFR010W, strain ubp6, stronger effect = lower value 0.998 | locus YGL078C, strain dbp3, stronger effect = lower value 0.997 | locus YGL086W, strain mad1, stronger effect = lower value 0.977 | locus YGL167C, strain pmr1, stronger effect = lower value 0.979 | locus YGL173C, strain kem1, stronger effect = lower value 0.984 | locus YGL227W, strain vid30, stronger effect = lower value 0.981 | locus YGL240W, strain doc1, stronger effect = lower value 1.02 | locus YGL248W, strain PDE1, stronger effect = lower value 0.993 | locus YGL253W, strain hxk2, stronger effect = lower value 0.981 | [3] 0.982 | locus YGR135W, strain pre9, stronger effect = lower value 1.04 | locus YGR252W, strain gcn5, stronger effect = lower value 1.07 | locus YHR013C, strain ard1, stronger effect = lower value 0.953 | locus YHR027C, strain rpn1, stronger effect = lower value 0.991 | [16] 0.992 and 0.98 | locus YHR079C, strain IRE1 (second series), stronger effect = lower value 0.961 | locus YHR079C, strain IRE1, stronger effect = lower value 0.964 | locus YHR094C, strain hxt1, stronger effect = lower value 0.981 | locus YHR129C, strain ARP1, stronger effect = lower value 0.988 | locus YHR142W, strain chs7, stronger effect = lower value 0.964 | locus YHR200W, strain rpn10, stronger effect = lower value 0.971 | locus YIL066C, strain RNR3, stronger effect = lower value 0.977 | locus YIL073C, strain SPO22, stronger effect = lower value 0.965 | locus YIL125W, strain kgd1, stronger effect = lower value 0.988 | locus YIR030C, strain dcg1, stronger effect = lower value 0.99 | locus YJL092W, strain hpr5, stronger effect = lower value 0.993 | locus YJL095W, strain BCK1 (second series), stronger effect = lower value 0.973 | locus YJL095W, strain BCK1, stronger effect = lower value 1.01 and 0.994 | locus YJL115W, strain asf1, stronger effect = lower value 1 | locus YJL129C, strain trk1, stronger effect = lower value 0.974 | locus YJL134W, strain LCB3, stronger effect = lower value 0.99 | locus YJL154C, strain vps35, stronger effect = lower value 0.968 | locus YJL164C, strain tpk1, stronger effect = lower value 0.997 | locus YJL166W, strain qcr8, stronger effect = lower value 1.01 | locus YJL168C, strain set2, stronger effect = lower value 0.984 | locus YJL187C, strain SWE1 (second series), stronger effect = lower value 0.979 | locus YJL187C, strain SWE1, stronger effect = lower value 0.985 | [17] 0.977 | locus YJR066W, strain TOR1, stronger effect = lower value 0.925 | locus YKL009W, strain mrt4, stronger effect = lower value 0.985 | locus YKL068W, stronger effect = lower value 0.987 | locus YKL085W, strain MDH1 (second series), stronger effect = lower value 0.997 | locus YKL085W, strain MDH1, stronger effect = lower value 0.997 | locus YKL160W, strain elf1, stronger effect = lower value 0.962 | locus YKR001C, strain vps1, stronger effect = lower value 0.977 | locus YKR026C, strain gcn3, stronger effect = lower value 0.988 | locus YKR091W, strain srl3, stronger effect = lower value 0.982 | locus YLL001W, strain dnm1, stronger effect = lower value 0.986 | locus YLL026W, stronger effect = lower value 1 | locus YLL041C, strain sdh2, stronger effect = lower value 0.987 | locus YLR027C, strain aat2, stronger effect = lower value 0.989 | [19] 1.03 | locus YLR058C, strain SHM2, stronger effect = lower value 0.976 | locus YLR102C, strain apc9, stronger effect = lower value 0.982 | locus YLR113W, strain HOG1, stronger effect = lower value 0.976 | locus YLR221C, strain rsa3, stronger effect = lower value 1 | locus YLR258W, strain gsy2, stronger effect = lower value 0.964 | locus YLR262C, strain YPT6 (second series), stronger effect = lower value 0.977 | [20] 0.912 | locus YLR268W, strain sec22, stronger effect = lower value 0.963 | locus YLR320W, strain mms22, stronger effect = lower value 0.995 | locus YLR330W, strain CHS5, stronger effect = lower value 0.988 | locus YLR342W, strain FKS1 (second series), stronger effect = lower value 0.997 | locus YLR342W, strain FKS1, stronger effect = lower value 0.989 | locus YLR357W, strain rsc2, stronger effect = lower value 0.953 | locus YLR370C, strain arc18, stronger effect = lower value 0.975 | locus YLR371W, strain rom2, stronger effect = lower value 0.987 | locus YLR384C, strain iki3, stronger effect = lower value 0.977 | locus YLR418C, strain cdc73, stronger effect = lower value 0.989 | locus YML016C, strain PPZ1, stronger effect = lower value 0.991 | locus YML032C, strain rad52, stronger effect = lower value 0.967 | locus YML120C, strain ndi1, stronger effect = lower value 0.99 | locus YML124C, strain tub3, stronger effect = lower value 0.989 | locus YMR058W, strain fet3, stronger effect = lower value 0.983 | locus YMR078C, strain ctf18, stronger effect = lower value 0.977 | locus YMR125W, strain sto1, stronger effect = lower value 0.98 | locus YMR129W, stronger effect = lower value 0.985 | locus YMR205C, strain PFK2, stronger effect = lower value 0.97 | locus YMR223W, strain ubp8, stronger effect = lower value 1.03 | locus YMR231W, strain pep5, stronger effect = lower value 0.982 | [25] 0.967 | locus YNL067W, strain RPL9B, stronger effect = lower value 0.987 | locus YNL071W, strain lat1, stronger effect = lower value 0.981 | [21] 0.974 | [22] 0.994 | locus YNL183C, strain NPR1, stronger effect = lower value 0.915 | locus YNL209W, strain ssb2, stronger effect = lower value 0.988 | locus YNL233W, strain BNI4, stronger effect = lower value 0.99 | locus YNL248C, strain rpa49, stronger effect = lower value 0.99 | locus YNL250W, strain rad50, stronger effect = lower value 0.984 | locus YNL271C, strain bni1, stronger effect = lower value 0.986 | locus YNL298W, strain CLA4, stronger effect = lower value 0.987 | locus YNL307C, strain MCK1, stronger effect = lower value 0.981 | locus YNL322C, strain KRE1 (second series), stronger effect = lower value 0.969 | locus YNR049C, strain mso1, stronger effect = lower value 0.978 | locus YNR052C, strain pop2, stronger effect = lower value 0.993 | locus YOL012C, strain htz1 0.992 | locus YOL147C, strain pex11, stronger effect = lower value 0.989 | locus YOR001W, strain rrp6, stronger effect = lower value 1.02 | locus YOR061W, strain CKA2, stronger effect = lower value 0.976 | locus YOR069W, strain VPS5, stronger effect = lower value 0.992 | locus YOR070C, strain gyp1, stronger effect = lower value 0.995 | locus YOR080W, strain dia2, stronger effect = lower value 0.972 | locus YOR083W, strain WHI5, stronger effect = lower value 0.98 | locus YOR106W, strain vam3, stronger effect = lower value 0.984 | locus YOR136W, strain idh2, stronger effect = lower value 0.969 | locus YOR144C, strain elg1, stronger effect = lower value 0.984 | locus YOR184W, strain ser1, stronger effect = lower value 0.98 | locus YOR231W, strain MKK1, stronger effect = lower value 1.01 | locus YOR265W, strain rbl2, stronger effect = lower value 0.995 | locus YOR270C, strain vph1, stronger effect = lower value 0.988 | locus YOR290C, strain snf2, stronger effect = lower value 0.979 | locus YOR316C, strain cot1, stronger effect = lower value 0.968 | locus YPL051W, strain arl3, stronger effect = lower value 0.971 | locus YPL078C, strain atp4, stronger effect = lower value 0.973 | locus YPL106C, strain sse1, stronger effect = lower value 0.959 | locus YPL240C, strain hsp82, stronger effect = lower value 0.985 | [10] 0.967 | locus YPL256C, strain CLN2, stronger effect = lower value 0.984 | locus YPR119W, strain clb2, stronger effect = lower value 0.975 | locus YPR141C, strain kar3, stronger effect = lower value 0.979 | locus YPR163C, strain tif3, stronger effect = lower value 0.974 | locus YPR167C, strain met16, stronger effect = lower value 0.995 | strain wtn01, stronger effect = lower value 1
